Shown are actives, neighbours in structure and some others; about 2.9% of the full set was active somewhere.
12-LOX inh – blocks human arachidonate 12S-lipoxygenase. P18054. Potency, µM (titrated, usually from 108 µM), without a hit: at the top dose activity change, negative = inhibition, hits mostly inhibitors. hit rate 1.1% among 580,000. AID 1671190. purified 12hLO, xylenol orange hydroperoxide absorbance; also: potency is read from the fitted curve at half-maximal effect; % is scaled to controls: 0 for no effect and ±100 for the full control effect
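Purified human 12hLO at 150 nM in 25 mM Hepes, 0.01% Triton X-100, pH 7.0, preincubated 15 min at room temperature with compound. Reaction started with 40 uM arachidonic acid, 30 min at room temperature. Hydroperoxide measured by Fe-xylenol orange, 573/405 nm absorbance ratio.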
PI5P4K alpha inh – blocks human PI5P4K alpha kinase activity; max response, %; hit rate 1.2% among 330,000; AID 652105; PI5P4Kalpha enzyme, ADP-Glo luminescence, 60 min; stronger effect = lower value; active = max response of -50% or lower; inconclusive = between -30% and -50%; inactive = -30% or higher; also: value at the top dose of about 77 µM; % is scaled to controls: 0 for no effect and ±100 for the full control effect
Target sequence (P48426 whole entry, looked up): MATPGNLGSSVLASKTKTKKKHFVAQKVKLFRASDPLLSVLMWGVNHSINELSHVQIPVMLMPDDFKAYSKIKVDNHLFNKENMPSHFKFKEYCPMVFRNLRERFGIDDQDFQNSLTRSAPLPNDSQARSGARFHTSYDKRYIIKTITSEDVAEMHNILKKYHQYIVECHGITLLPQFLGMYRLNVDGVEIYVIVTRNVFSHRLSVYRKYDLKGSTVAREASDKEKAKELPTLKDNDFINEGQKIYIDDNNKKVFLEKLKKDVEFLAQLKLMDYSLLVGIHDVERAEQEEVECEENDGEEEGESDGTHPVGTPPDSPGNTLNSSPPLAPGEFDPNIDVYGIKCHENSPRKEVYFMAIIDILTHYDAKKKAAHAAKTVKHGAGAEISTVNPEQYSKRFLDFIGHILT
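qHTS, 1536-well: enzyme/substrate mix, compound by pin tool, 5 microM ATP final; RT 60 min; ADP-Glo reagents 1 (45 min) then 2 (30 min); luminescence.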
POLI inh – DNA polymerase iota (human) inhibition; hit rate 1% among 390,000; Potency, µM (series often up to 115 µM), for the others: top-dose activity, negative = inhibition, usual class: inhibitors; Q9UNA4; AID 588590; Pol iota fluorescent replication assay, 10 min; also: potency is read from the fitted curve at half-maximal effect
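Pol iota at 10 nM preincubated 15 min with compounds at room temperature; reaction started with fluorescent substrate, 50 nM final. Fluorescence read kinetically at 0 and 10 min; buffer-only wells as negative control.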
Pol eta inh – blocks human DNA polymerase eta activity. Potency, µM (series often up to 114 µM), for the others: at the top dose activity change, negative = inhibition, usual class: inhibitors. hit rate 1.2% among 390,000. recombinant Pol eta, fluorescent DNA replication assay. AID 588591; also: potency is read from the fitted curve at half-maximal effect; % is scaled to controls: 0 for no effect and ±100 for the full control effect
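Fluorescent replication assay: 50 nM final substrate added after a 15 min room-temperature compound preincubation with 10 nM enzyme. Signal taken at 0 min and again at 10 min.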
Pol kappa inh – inhibitors of human DNA polymerase kappa; Potency, µM (top dose mostly 107 µM), for inactives: top-dose activity, negative = inhibition, actives largely listed as inhibitors; hit rate 0.53% among 400,000; purified Pol kappa, fluorescent DNA synthesis assay, 10 min; Q9UBT6; also: potency is read from the fitted curve at half-maximal effect; % is scaled to controls: 0 for no effect and ±100 for the full control effect
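10 nM Pol kappa was preincubated with compounds for 15 min at room temperature. Reaction started with 50 nM (final) substrate. Fluorescence read kinetically at 0 and 10 min.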
Pol beta inh – DNA polymerase beta (human) inhibition; P06746; Pol beta primer extension/strand displacement, fluorescence kinetic; Potency, µM (series often up to 114 µM), without a hit: at the highest dose activity change, negative = inhibition, hits mostly inhibitors; hit rate 1.3% among 340,000; AID 485314; also: potency is read from the fitted curve at half-maximal effect; % is scaled to controls: 0 for no effect and ±100 for the full control effect
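Human Pol beta at 10 nM; strand-displacement substrate 50 nM final. Compound exposure 15 min at room temperature before start, reaction 10 min at room temperature.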
Active calls of the source: *; i = inactive; ? = inconclusive; / = no result shown; ! = not confirmed by another sample; [ ] = dose if it differs, or a comment. Unless noted, calls follow the shape of the dose curve; as a rule, active = well fitted inhibition curve with a large enough effect; inconclusive = small, poorly fitted or top-dose-only effect, or another doubt; inactive = no such curve, though single readings can be large or run the other way.

SMILES | 12-LOX inh | PI5P4K alpha inh | POLI inh | Pol eta inh | Pol kappa inh | Pol beta inh
CCOc1ccc(C(NC(C)=O)c2cc(Cl)c3cccnc3c2O)cc1 (configuration not stated) | / | / | 12% | / | -8% | /
CCc1nc2c(OCc3ccccc3C)cccn2c1N(C)C(=O)C1CC1 | -1% | 0 | / | / | / | /
CCOC(=O)COc1nc(-c2ccco2)cc(-c2ccco2)c1C#N | -1% | ? | 50µM* | -1% | ? | ?
Clc1ccc(-c2nnc3sc(Cc4cccs4)nn23)cc1 | ? | ? | -6% | ? | -23% | ?
Cc1ccc2nc(C3CCN(Cc4ccc(-c5cccs5)cc4)CC3)[nH]c(=O)c2c1 | 35µM*! | / | / | / | / | /
Clc1ccc(-n2cnnn2)cc1 | -15% | 0 | -3% | 0% | -7% | 20%
O=c1cc(N2CCOCC2)oc2c1ccc1ccccc12 | / | / | / | / | 18%[60.1 µM] | /
Cc1ccc(NC(=O)CN(C)C(=O)c2cccc(S(=O)(=O)NCc3ccco3)c2)cc1 | ? | ? | 56µM* | ? | ? | /
COc1ccc(-c2ocnc2C(=O)Nc2ccc3c(c2)OCCO3)cc1OC | 7% | / | / | / | / | /
COc1ccc(CN[C@H](C)c2onc(C)c2C(=O)O)cc1 | 28µM* | / | / | / | / | /
CSc1ccccc1C(=O)Nc1ccccc1C(C)(C)C | -20% | / | / | / | / | /
CCCn1nc(C(=O)Nc2sc3c(c2C#N)CCCC3)c2ccccc2c1=O | 8% | / | / | / | / | /
O=C(CSc1nc2cc([N+](=O)[O-])ccc2o1)Nc1ccc(Cl)cc1 | 22µM* | / | / | / | / | /
O=c1cc(-c2ccccc2)nc2cc(-c3ccco3)[nH]n12 | 0% | -8 | 14% | -14% | 3% | 50µM*
Cc1ccc(C(=O)COC(=O)c2ccc(Cl)c(N)c2)s1 | i | -5 | 0% | -7% | -2% | /
COCCOC(=O)C1=C(C)NC(=O)NC1c1ccco1 (configuration not stated) | ? | 2 | 40µM* | 79µM* | -31% | ?
N#CC1=C2SCN(Cc3ccccc3)CN2C(=O)CC1c1cccs1 (configuration not stated) | ? | -59* | ? | -21% | -44% | ?
CCCCCC(=O)Nc1nc2c(s1)C[C@@H]1[C@](C)(CO)[C@H](O)CC[C@@]1(C)[C@@H]2CC(=O)N1CCCCC1 | 5% | / | / | / | / | /
O=C(COc1ccccc1-c1ccccc1)N/N=C/c1cccc2ccccc12 | -16% | 0 | 2% | -4% | -19% | ?
O=C(c1ccc2c(c1)N(C(=O)c1ccccc1)CC2)N1CCN(c2cccc(Cl)c2)CC1 | -1% | / | / | / | / | /
CCNC(=O)c1ccccc1SCC | 7% | / | / | / | / | /
COc1ccc2nc(C[C@@H]3C[C@@H](C(C)C)[C@H](CNC(=O)Nc4ccc(F)cc4)C=C3C)[nH]c2c1 | 2% | / | / | / | / | /
Nc1cc(C(=O)OCC(=O)c2ccc(CC(=O)N3CCOCC3)s2)ccc1Cl | 9% | -52* | 13µM* | 28µM* | ? | /
CC(=O)Oc1ccc2nonc2c1OC(C)=O | / | / | 3.5µM* | / | 3.2µM* | /
Cc1[nH]c2ccccc2c1C(c1c(C)[nH]c2ccccc12)c1c(C)[nH]c2ccccc12 | / | / | 24% | / | -10% | /
SMILES | 12-LOX inh | PI5P4K alpha inh | POLI inh | Pol eta inh | Pol kappa inh | Pol beta inh
Cc1nc(N2CCCCC2)sc1C(=O)c1ccc(SCCO)c([N+](=O)[O-])c1 | 0% | -68* | 71% | -17% | -8% | -2%
CC[C@@H](C)CN1C(=O)N[C@@H](CCc2ccccc2)C(C(C)=O)=C1C | ? | 0 | 21% | -10% | -21% | 0%
COCCOc1cc(NC(=O)c2n[nH]c(=O)c3ccccc23)ccc1OC | -13% | / | / | / | / | /
COc1ccc(C(=O)Nc2c(NC3CCCC3)c3ccccc3oc2=O)cc1OC | 11% | / | / | / | / | /
CC1(C)CC(=O)C=C(Nc2ccc(O)c(C(=O)O)c2)C1 | -23% | -94* | ? | 12% | ? | -12%
Cc1sc2ccccc2[n+]1CCC[n+]1c(C)sc2ccccc21 | / | / | ? | / | -19% | /
CCC(C)N=C1Sc2nc3ccc(C)cc3cc2CN1CCOC (configuration not stated) | ? | -53* | 19% | -17% | -10% | 4%
COc1ccc(/C=N/NC(=O)COc2cccc3cccnc23)cc1OC | 30% | -10 | ? | ? | ? | ?
COC(=O)c1ccc(NC2=C(Cl)C(=O)OC2OC(=O)c2ccccc2)cc1 (configuration not stated) | 18% | -2 | -20% | -13% | 4% | -13%
CC(Nc1ccc(N2CCOCC2)cc1)c1nc2scc(-c3cccs3)c2c(=O)[nH]1 (configuration not stated) | 35µM* | / | / | / | / | /
CCN(C(=O)c1ccco1)c1nc(-c2ccc(Br)cc2)cs1 | 19% | / | / | / | / | /
CC1CCN(C(=O)CCC[C@H]2NC[C@@H]3C[C@H]2CN(Cc2ccccc2)C3)CC1 | 10µM* | / | / | / | / | /
COc1ccccc1-c1ccc(/C=C2/C=C(CC(C)C)OC2=O)o1 | ? | -1 | ? | -23% | -13% | 25µM*
N#Cc1c(NC(=O)CCC(=O)O)sc2c1CCCCC2 | ? | -74* | ? | ? | -13% | -10%
CS(=O)(=O)c1ccc(C(=O)OCC(=O)NC(=O)NC2CCCCC2)cc1[N+](=O)[O-] | / | / | -20% | / | 4% | /
COc1ccc(C(c2c(C)[nH]n(-c3ccccc3)c2=O)c2c(C)[nH]n(-c3ccccc3)c2=O)cc1OC | ? | 5 | 1.3µM* | -5% | -12% | 32%
COc1cc(C(=O)OC2/C=C(\C)CCC3OC3(C)CC(O)[C@@H]2C(C)C)cc(OC)c1OC (some centres not stated) | -29% | / | / | / | / | /
Cn1nc(C(=O)OC/C(O)=C(/C#N)c2nc3ccccc3[nH]2)c2ccccc2c1=O | -1% | / | / | / | / | /
COc1ccc(S(=O)(=O)/N=C2\C=C(Nc3ccc(O)cc3)C(=O)c3ccccc32)cc1 | -8% | -16 | ? | ? | -15% | -23%
O=c1cc(O)c2sc3nc(-c4cccs4)cc(-c4cccs4)c3c2[nH]1 | 10µM* | / | / | / | / | /
CC(=O)Nc1cc(OC(C)=O)c2nonc2c1OC(C)=O | -22% | / | 0.79µM* | 50µM* | -10% | 0%
N#CCC(=O)Nc1ccc(C(=O)OCC(=O)NC(=O)Nc2ccc3c(c2)OCCO3)cc1 | 54% | ? | ? | 45µM* | -16% | /
COc1cccc(C2CC(c3ccc(NS(C)(=O)=O)cc3)=NN2C(=O)c2ccccc2)c1OC (configuration not stated) | -3% | ? | 89µM* | ? | -22% | -7%
Cc1nc(-c2ccccc2)n(CC(=O)Nc2cccc(Cl)c2)c(=O)c1CCO | -2% | / | / | / | / | /
